Here are results for 84 sequences from the OligoGym collection.

Some targets named below: PAQR6; PALM2-AKAP2; PAQR4; PCDHA4; PCP2; PCDHGA11; PCSK5; PC; PCTP; PDE12; PDE1C.
What all share (assay): pooled miR-30 sensor sort-seq; sequence = guide strand
Conditions in all cases: shRNA
Note: reference of the scale not given here.

For the sequence TCTATAGGCAAATAGCTGCTGG, the sensor-assay potency score (higher = more potent) with PAQR6 was -0.274.

In turn, AAAGAGTGGGAGGTTGTCGAAC yielded a sensor-assay potency score (higher = more potent) with PAQR6 of -1.08.

For TTGACAGATCTTGAGAACTGAT, the sensor-assay potency score (higher = more potent) in the assay with PALM2-AKAP2 is -0.51.

The sequence TTGAACTGCAGGTGCGGCGGCG displayed a sensor-assay potency score (higher = more potent) with PAQR4 of -1.22.

In the assay with PAQR6, TGTAATCAAAGCGTCCTGGTGC showed a sensor-assay potency score (higher = more potent) of 0.2.

TTCAAAGTCAATATATCCCTTT returned a sensor-assay potency score (higher = more potent) with PCDHA4 of 0.476.

For TATCGTTGTTGTCTTCTACTTC, the sensor-assay potency score (higher = more potent) in the assay with PCDHA4 turned out to be 0.366.

Turning to ATGAGGCTGTCCATCTCGGGGG, the sensor-assay potency score (higher = more potent) with PCP2 was -1.33.

In the assay with PCP2, TGAACAGCGCTGTCCCTCCATC had a sensor-assay potency score (higher = more potent) of -1.32.

TGAAGAAGCCCTCCTGGTCTGG returned a sensor-assay potency score (higher = more potent) in the assay with PCP2 of -1.06.

In turn, TGACTGTCACACGTTGGTCATC came in with a sensor-assay potency score (higher = more potent) in the assay with PCP2 of -1.61.

Sequence TTTTCTGGAACACTCACGCGAT registered a sensor-assay potency score (higher = more potent) in the assay with PCDHGA11 of -0.577.

TAAAACAGGAGACTTGACCATT showed a sensor-assay potency score (higher = more potent) with PCDHGA11 of -0.606.

In the assay with PCDHGA11, TTCTCCAGAATCTTGATCTTGC came in with a sensor-assay potency score (higher = more potent) of 0.227.

Take TTCTGTGCTCCGTCCTTGGACC: the sensor-assay potency score (higher = more potent) with PCP2 is -1.15.

TTGATTTGTCGGTCTGTGCTCT gave a sensor-assay potency score (higher = more potent) with PCSK5 of 0.6.

The sequence ACAGTGATCAACATCGTCGTGG gave a sensor-assay potency score (higher = more potent) with PCDHGA11 of -0.0572.

As for TCCATGAGGCTGTCCATCTCGG, the sensor-assay potency score (higher = more potent) in the assay with PCP2 is -1.39.

Sequence TTGCAGTGAACAGCGCTGTCCC displayed a sensor-assay potency score (higher = more potent) with PCP2 of -0.308.

Consider TGTCACACGTTGGTCATCCATG, for which the sensor-assay potency score (higher = more potent) in the assay with PCP2 was -1.21.

TTGAATTTCCATCTCATAGAAT displayed a sensor-assay potency score (higher = more potent) with PCDHGA11 of -0.931.

Take TCAATTTGTAATAATTTCCATA: the sensor-assay potency score (higher = more potent) with PCDHGA11 is -0.421.

Sequence TTGGTGGTCTGGCCCGGCCCGG showed a sensor-assay potency score (higher = more potent) with PCP2 of -1.82.

In the assay with PCSK5, TTGATGAATCCGTACTTGCTGG had a sensor-assay potency score (higher = more potent) of -0.268.

ACACGTTGGTCATCCATGCGGC gave a sensor-assay potency score (higher = more potent) with PCP2 of -0.873.

As to TTTCTGTGCTCCGTCCTTGGAC, in the assay with PCP2, the sensor-assay potency score (higher = more potent) is -1.03.

TTTTGCTTCAACCATGTCCGTG displayed a sensor-assay potency score (higher = more potent) with PCSK5 of -0.77.

Sequence TTTGACACATTCCTAAGTCTAA gave a sensor-assay potency score (higher = more potent) with PCSK5 of -0.793.

TCGTTTCTGTGCTCCGTCCTTG returned a sensor-assay potency score (higher = more potent) in the assay with PCP2 of -0.435.

TAGTGCAAACAGTCATTGCAGT showed a sensor-assay potency score (higher = more potent) with PCSK5 of -0.552.

Regarding TTGTCTTGATTTGTCGGTCTGT, the sensor-assay potency score (higher = more potent) with PCSK5 was 0.944.

On to TTGTACAGTTCTTGAATCCTGG, for which the sensor-assay potency score (higher = more potent) in the assay with PCSK5 was -0.113.

Regarding TTCCATTGAAATGAAACTGTGG, the sensor-assay potency score (higher = more potent) with PCSK5 was -0.149.

Sequence TATCTCCACTTCGTCCTCCTGG gave a sensor-assay potency score (higher = more potent) in the assay with PCDHGA11 of -0.661.

Take ATAGCTGATACTACAGCTCTGC: the sensor-assay potency score (higher = more potent) with PCSK5 was -0.314.

As for TCTACTTCCACAATAACTCTAC, in the assay with PCDHA4, the sensor-assay potency score (higher = more potent) turned out to be 0.0889.

For the sequence TTTGCTTCAACCATGTCCGTGA, in the assay with PCSK5, the sensor-assay potency score (higher = more potent) came out at 0.588.

Regarding TTTAGAAGAGCAATCACTGTAC, the sensor-assay potency score (higher = more potent) with PCDHGA11 was found to be 0.556.

Sequence TATATTGTAGCTCTGGACCAAC came in with a sensor-assay potency score (higher = more potent) with PCDHGA11 of -0.9.

Turning to TAGCTCTGGACCAACTCCCTGT, the sensor-assay potency score (higher = more potent) with PCDHGA11 was determined as 0.0165.

As for TTGTCCACCGCAACCACCTTGG, the sensor-assay potency score (higher = more potent) with PCDHGA11 was -0.673.

As for TTTGTCCACCGCAACCACCTTG, in the assay with PCDHGA11, the sensor-assay potency score (higher = more potent) is -1.17.

Take TTCCTCAGTTGTCTGCAGCTGA: the sensor-assay potency score (higher = more potent) with PCDHA4 stood at 0.537.

Turning to TTTTGCAGGATTTGTATCCATT, in the assay with PCSK5, the sensor-assay potency score (higher = more potent) is -1.05.

In turn, TCTTGTTGCCATTGCCACCTGC returned a sensor-assay potency score (higher = more potent) in the assay with PCDHGA11 of -0.107.

In turn, TTCATCTGCTTTCTGCCGGTGC displayed a sensor-assay potency score (higher = more potent) with PC of -0.101.

With AAGTCCAGTCTTCTTGTCCAGC, the sensor-assay potency score (higher = more potent) with PCTP was -1.17.

As to TATCCTTTTAGAAGAGTCCTTT, the sensor-assay potency score (higher = more potent) with PDE12 came to 0.141.

In the assay with PDE1C, TGAACGATGCTCTTGAACCGGG displayed a sensor-assay potency score (higher = more potent) of -0.343.

For TTGACCTCCTTGAACTTGGAGC, the sensor-assay potency score (higher = more potent) in the assay with PC was -0.629.

TTGATGTCTATCACCTTCCCAG displayed a sensor-assay potency score (higher = more potent) in the assay with PC of -0.547.

Turning to TACATTTCTAAATATTCTGGGA, the sensor-assay potency score (higher = more potent) with PCTP was -0.38.

Regarding TTGTTGAGCACATTCTGCAGGA, in the assay with PC, the sensor-assay potency score (higher = more potent) is 0.211.

Regarding TTCTTGACCTCCTTGAACTTGG, in the assay with PC, the sensor-assay potency score (higher = more potent) was -0.463.

As for TTGAGGGAGTCAAACACACGGA, the sensor-assay potency score (higher = more potent) in the assay with PC came to 0.00371.

TTCTTTGTGAAGTGGGTCGGAC came in with a sensor-assay potency score (higher = more potent) with PDE12 of -0.551.

TTCTCGTCGATGAACTGGGTGT yielded a sensor-assay potency score (higher = more potent) with PC of -0.428.

In the assay with PDE12, TGAAATTGTAGTAAATCGCTAA yielded a sensor-assay potency score (higher = more potent) of 0.612.

Regarding TACTGCAGTGAGTACTTGGTGC, the sensor-assay potency score (higher = more potent) in the assay with PC was -0.271.

Take TTCACCACAAGCACTTTTCAGC: in the assay with PDE12, the sensor-assay potency score (higher = more potent) is -0.0283.

Turning to TTTGCTAGCTGCCACAGCCATC, the sensor-assay potency score (higher = more potent) with PCTP is -1.46.

As for TTGAACTGTAGAAGAAGGCAGC, the sensor-assay potency score (higher = more potent) in the assay with PCTP is -0.297.

With AAATGTAATCTAGACATCCATG, the sensor-assay potency score (higher = more potent) with PDE12 was -1.09.

In turn, TTGAAGACCACGTTGTCTGGGT returned a sensor-assay potency score (higher = more potent) with PC of 0.437.

The sequence TTGGTCACATGAACCTTGCGGA gave a sensor-assay potency score (higher = more potent) in the assay with PC of 0.159.

Sequence TTATAGAACACACTTTTCTTCC returned a sensor-assay potency score (higher = more potent) in the assay with PCTP of -0.218.

Sequence TTCTTTAACATACTGGTCCCAT displayed a sensor-assay potency score (higher = more potent) with PCTP of -0.412.

In the case of TTGAAAGCAATTCCGACTGTGC, the sensor-assay potency score (higher = more potent) with PCSK5 is -0.25.

TAGTACTGCAGTGAGTACTTGG: the sensor-assay potency score (higher = more potent) in the assay with PC is -0.46.

Consider TAACTTCTTCATGACTAGGTAA, for which the sensor-assay potency score (higher = more potent) with PDE12 is -0.476.

On to TTCATTATAGAACACACTTTTC, for which, in the assay with PCTP, the sensor-assay potency score (higher = more potent) is -1.43.

With TAGAGTTCTTTAACATACTGGT, the sensor-assay potency score (higher = more potent) in the assay with PCTP was 0.218.

In the assay with PDE12, TTGTAGTAAATCGCTAACTAAA registered a sensor-assay potency score (higher = more potent) of -1.21.

As for TTGCACAATGGAATGATCGTGT, in the assay with PCTP, the sensor-assay potency score (higher = more potent) was determined as 0.345.

Sequence TAACATACTGGTCCCATTGTTT registered a sensor-assay potency score (higher = more potent) with PCTP of -0.841.

In the case of TAACTTAAGTCTCTCACCCTTA, in the assay with PDE12, the sensor-assay potency score (higher = more potent) is -0.0358.

In the case of TAGAGTGATCCTTCTTGTCTGT, the sensor-assay potency score (higher = more potent) with PDE1C turned out to be 0.0178.

Sequence TAGTACATAAGCATGATTCATT came in with a sensor-assay potency score (higher = more potent) in the assay with PDE12 of -0.285.

As for TAAGATCTACCACTGAAGCTTC, the sensor-assay potency score (higher = more potent) with PDE1C is -0.318.

TAAATCGCTAACTAAATTGAGG: the sensor-assay potency score (higher = more potent) in the assay with PDE12 was -0.622.

TTGAGGTAGAGGTAGACCCTAA: in the assay with PDE12, the sensor-assay potency score (higher = more potent) was -0.795.

The sequence TTCTTGTTCATAGAGTTCTTTA registered a sensor-assay potency score (higher = more potent) with PCTP of -0.702.

On to TTGAAGTTTACATATAAGCTTT, for which, in the assay with PDE12, the sensor-assay potency score (higher = more potent) was -0.258.

The sequence TCTCGCAGCAGGATGTCTCTGA registered a sensor-assay potency score (higher = more potent) with PC of 0.144.
